Our source for the Potency and outcome values is PubChem BioAssay (NCATS).

In assay [1] the target is Cytochrome P450 2C9 (Homo sapiens) (UniProt P11712). The assay is described as follows: qHTS Assay for Inhibitors and Substrates of Cytochrome P450 2C9 (AID 883). Further: potency means the concentration at half of the fitted maximal effect; nearly all actives have a fitted effect of over 60% in size. Conditions: recombinant CYP2C9, luciferin-H luminescence, 60 min; series mostly up to 57.1 µM. In short, it runs like this: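 Luminescent read-out of deoxyluciferin hydroxylation, normalized to 57uM sulphaphenazole (AC100). Reaction: 10nM enzyme, 100uM Luciferin-H (equal to KM), 25mM KPO4, 10 min compound preincubation, then 60 min with NADPH regeneration, both at 37C.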
On the technique in general: qHTS replaces the single test concentration by a dilution series.

Assay [2] in a line: S16 Schwann cell PMP22 intronic element firefly luciferase assay (AID 624032). Further: nearly all actives have a fitted effect of over 30% in size. Further: potency means the concentration at half of the fitted maximal effect. Conditions: S16 rat Schwann cells, PMP22 element FLuc, 24 h; series mostly up to 57.5 µM. In short, it runs like this: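 Luciferase reporter of PMP22 intronic-element expression in stably transfected S16 rat Schwann cells, read by ONE-Glo luminescence after 24 h compound exposure at 37 C. Activity scaled between DMSO (0%) and positive-control PTC124; concentration-effect curves quality-classified.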

Assay [3] is described as follows: S16 Schwann cell PMP22 intronic element beta-lactamase assay (AID 624044; calls by dose curve; further: nearly all actives have a fitted effect of over 15% in size). The settings on record: S16 rat Schwann cells, PMP22 element beta-lactamase FRET, 24 h; series mostly up to 38.3 µM. In short, it runs like this: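 Beta-lactamase reporter under a PMP22 intronic regulatory element in stable S16 rat Schwann cells; 24 h compound exposure. 460 nm blue signal normalized between DMSO (0%) and potassium clavulanate, with 535 nm FRET tracking viability; curves classed by r2 and response.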

The test system of another assay is CP192. The experiment in a line: qHTS profiling for inhibitors of Plasmodium falciparum proliferation (AID 504749). Further: nearly all actives have a fitted effect of over 60% in size. Further: potency means the concentration at half of the fitted maximal effect. The settings on record: P. falciparum in erythrocytes, SYBR Green DNA, 72 h; series mostly up to 28.7 µM. An outline of the steps: (§1)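 In a 72 h erythrocytic culture (37 C, humidified, 5% CO2) at 2.5% hematocrit and 0.3% starting parasitemia, compounds were tested; SYBR Green I in detergent lysis buffer stained parasite DNA overnight.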

The next assay has as its system CP203. The assay is described as above. Conditions: P. falciparum in erythrocytes, SYBR Green DNA, 72 h; series mostly up to 28.7 µM. An outline of the steps:
as §1

Another assay deals with CP211. The description is as above. Conditions: P. falciparum in erythrocytes, SYBR Green DNA, 72 h; series mostly up to 28.7 µM. In short, it runs like this:
as §1

In the next assay the test system is CP262. The description is as above. The settings on record: P. falciparum in erythrocytes, SYBR Green DNA, 72 h; series mostly up to 28.7 µM. An outline of the steps: as §1
The test system of the next assay is CP266. The description is as above. The settings on record: P. falciparum in erythrocytes, SYBR Green DNA, 72 h; series mostly up to 28.7 µM. In short, it runs like this:
as §1

The test system of another assay is CP268. The assay is described as above. Conditions: P. falciparum in erythrocytes, SYBR Green DNA, 72 h; series mostly up to 28.7 µM. In short, it runs like this:
as §1

In the next assay the test system is CP269. Described as above. The settings on record: P. falciparum in erythrocytes, SYBR Green DNA, 72 h; series mostly up to 28.7 µM. An outline of the steps:
as §1

Another assay deals with CP297. The description is as above. The settings on record: P. falciparum in erythrocytes, SYBR Green DNA, 72 h; series mostly up to 28.7 µM. In short, it runs like this:
as §1

In another assay the test system is CP315. The description is as above. Conditions: P. falciparum in erythrocytes, SYBR Green DNA, 72 h; series mostly up to 28.7 µM. In short, it runs like this: as §1
For the next assay, the system named is CP325. The description is as above. Conditions: P. falciparum in erythrocytes, SYBR Green DNA, 72 h; series mostly up to 28.7 µM. An outline of the steps:
as §1

A further assay deals with CP329. Described as above. Conditions: P. falciparum in erythrocytes, SYBR Green DNA, 72 h; series mostly up to 28.7 µM. An outline of the steps: as §1
The subject of the next assay is CP335. Described as above. The settings on record: P. falciparum in erythrocytes, SYBR Green DNA, 72 h; series mostly up to 28.7 µM. An outline of the steps: as §1
A further assay deals with DIV14. Described as above. Conditions: P. falciparum in erythrocytes, SYBR Green DNA, 72 h; series mostly up to 28.7 µM. In short, it runs like this:
as §1

The test system of another assay is DIV17. The assay is described as above. The settings on record: P. falciparum in erythrocytes, SYBR Green DNA, 72 h; series mostly up to 28.7 µM. An outline of the steps:
as §1

Another assay has as its system DIV30. The description is as above. Conditions: P. falciparum in erythrocytes, SYBR Green DNA, 72 h; series mostly up to 28.7 µM. An outline of the steps:
as §1

Another assay relates to PC26. The assay is described as above. Conditions: P. falciparum in erythrocytes, SYBR Green DNA, 72 h; series mostly up to 28.7 µM. An outline of the steps:
as §1

The test system of the next assay is W2. Described as above. The settings on record: P. falciparum in erythrocytes, SYBR Green DNA, 72 h; series mostly up to 28.7 µM. In short, it runs like this: as §1

The structures appear in SMILES notation. Results filed as inconclusive are left out. Active and inactive are the calls of the source. Unless noted, the call rests on the fitted dose curve; in most records, active means well fitted curve in the direction sought with a large enough effect; inconclusive means small, poorly fitted or top-dose-only effect, or another doubt; inactive means no such curve, though single readings can be large; an effect the other way counts as inactive or inconclusive.

Cytochrome P450 2C9 (Homo sapiens), sequence (P11712 whole entry, looked up): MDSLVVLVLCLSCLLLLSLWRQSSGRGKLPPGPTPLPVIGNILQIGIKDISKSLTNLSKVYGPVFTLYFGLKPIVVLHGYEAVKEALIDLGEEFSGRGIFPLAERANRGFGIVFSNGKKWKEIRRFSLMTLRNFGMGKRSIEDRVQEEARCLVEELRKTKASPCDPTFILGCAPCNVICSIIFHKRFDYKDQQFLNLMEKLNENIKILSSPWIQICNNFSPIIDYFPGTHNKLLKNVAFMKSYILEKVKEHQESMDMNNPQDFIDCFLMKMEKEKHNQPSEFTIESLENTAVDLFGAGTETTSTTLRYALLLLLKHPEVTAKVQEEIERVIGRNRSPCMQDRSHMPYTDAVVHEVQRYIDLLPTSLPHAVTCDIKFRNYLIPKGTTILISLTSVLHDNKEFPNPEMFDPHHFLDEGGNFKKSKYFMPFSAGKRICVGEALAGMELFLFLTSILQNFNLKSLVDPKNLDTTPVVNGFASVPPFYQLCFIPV

`N=C1Sc2ccccc2C2=NCCCN12`: the Potency in [1] was 0.794 µM (active).

For the compound `CN1C(=O)CCC1c1cccnc1` (stereo not given), the Potency result (in [2]; in the assay with CP192; in the assay with CP203; in the assay with CP211; in the assay with CP262; in the assay on CP266) was “inactive” in each case. Moreover, the Potency entry in the assay with CP268, in the assay with CP269, with CP297, in the assay on CP315, in the assay on CP325 and in the assay on CP329 was “inactive” in each case. In addition, the Potency entry in the assay with CP335, in the assay with DIV14, with DIV17, in the assay on DIV30, in the assay on PC26 and in the assay with W2 was “inactive” in each case. The call in assay [3] was inactive.

`CN=C(N)NCCCC(N)C(=O)O` (stereo not given): the Potency entry (in assay [2]; in the assay on CP192; with CP203; in the assay with CP211; with CP262; with CP266) was “inactive” each time. Further, the Potency entry with CP268, with CP269, in the assay on CP297, with CP315, in the assay on CP325 and in the assay with CP329 was “inactive” throughout. The Potency entry in the assay on CP335, in the assay on DIV14, in the assay on DIV17, in the assay with DIV30, in the assay on PC26 and in the assay with W2 was “inactive” each time. Moreover, the result in [3] was inactive.

On to `CC(C)(C)[C@]1(O)CCN2CC3c4ccccc4CCc4cccc(c43)[C@@H]2C1` (stereo not given in full), for which the Potency in assay [2] is 36.1 µM (active); in the assay with CP335, 10.7 µM (active); in the assay on DIV14, 10.7 µM (active); in the assay on DIV17 it was 15.1 µM (active); in the assay on W2, 5.36 µM (active). The Potency entry in the assay on CP315 and with CP329 was “inactive” each time.

For the compound `COC(=O)c1c(-c2cc(OC)c(OC)c(OC)c2)c2ccc(OCc3ccccn3)cc2c(=O)n1-c1ccc(N)cc1`, in [1], the Potency was 3.98 µM (active).

On to `COc1ccc(CCNC[C@@H](O)c2ccc(O)cc2)cc1OC`, for which the Potency result (in [2]; in the assay with CP192; in the assay with CP211; in the assay with CP262; in the assay on CP266; with CP268) was “inactive” in each case. For the same compound, the Potency result in the assay with CP269, in the assay with CP315, in the assay with CP325, in the assay on CP329 and in the assay with CP335 was “inactive” in each case. In [3], the compound was called inactive.

As to `CCCC(=O)NCCc1c2n(c3ccc(OC)cc13)Cc1ccccc1-2`, in assay [1], the Potency is 1.26 µM (active).

With `CC(C)C[C@H]1C(=O)N2CCCC2[C@]2(O)O[C@](NC(=O)[C@@H]3C=C4c5cccc6[nH]c(Br)c(c56)C[C@H]4N(C)C3)(C(C)C)C(=O)N12` (stereo not given in full), the outcome in assay [3] was inactive. In addition, the Potency in the assay on CP192 was 16.9 µM (active); in the assay on CP203, 9.53 µM (active); in the assay with CP211 it was 15.1 µM (active); in the assay on CP262 it was 8.49 µM (active); with CP268, 12 µM (active); with CP269, 10.7 µM (active). The Potency in the assay with CP297 is 10.7 µM (active); with CP325 it was 9.53 µM (active); in the assay on CP335 it was 3.79 µM (active); in the assay with DIV14 it was 3.38 µM (active); with DIV17 it was 3.79 µM (active); with DIV30, 5.36 µM (active). For the same compound, the Potency was 5.36 µM (active) in the assay with PC26 and 1.69 µM (active) in the assay on W2.

As to `COc1cc2c(cc1OC)C(c1ccccc1)CN(C)CC2` (stereo not given), the Potency result (in [2]; in the assay on CP203; in the assay with CP211; in the assay on CP262; in the assay with CP266; with CP315) was “inactive” each time. The Potency result in the assay on CP325, with DIV30 and in the assay on PC26 was “inactive” throughout. In addition, in assay [3], the result was inactive.
